Screening results: PubChem, National Center for Advancing Translational Sciences (NCATS)
G9a block – G9a (human) methyltransferase inhibition; G9a H3K9 monomethylation, AlphaScreen, 2 h; 350,000 compounds, 8.8% hits; AID 504332; Q96KQ7; Potency, µM (highest dose often 102 µM), for inactives: at the top dose activity, negative = inhibition, hits mostly inhibitors; further: on the % scale 0 is the no-effect control and ±100 the full control effect; nearly all actives have a fitted effect of over 75% in size
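Using a bead-based AlphaScreen, monomethylated H3K9 product from 2 h room-temperature reactions (G9a 20 nM, peptide 500 nM, SAM 20 uM) was detected with 0.5 ug/mL rabbit anti-H3K9me1 antibody.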
HP1b binding inh – blocks HP1-beta chromodomain binding to methylated histone tails; 390,000 compounds, 0.56% hits; AID 540317; P83916; Potency, µM (series often up to 114 µM), inactives show at the highest dose activity change, negative = inhibition, usual class: inhibitors; AlphaScreen HP1-beta / biotin-H3K9me3 peptide binding; further: nearly all actives have a fitted effect of over 70% in size
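Compound inhibition of the preformed complex between 50 nM HP1-beta and 50 nM biotinylated H3K9me3 peptide was read by AlphaScreen. Buffer was PBS pH 7.4 with 0.01% Tween-20. Incubations ran 30 min at room temperature, with 10 ug/mL donor/acceptor beads.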
JMJD2A Tudor inh – inhibitors of human JMJD2A Tudor domain. AID 504339. 390,000 compounds, 4.4% hits. AlphaScreen JMJD2A-Tudor / H3K4me3 peptide binding. O75164. Potency, µM (titrated, usually from 114 µM), for inactives: top-dose activity change, negative = inhibition, most hits filed as inhibitors; further: on the % scale 0 is the no-effect control and ±100 the full control effect; nearly all actives have a fitted effect of over 50% in size
BAZ2B block – BAZ2B (human) inhibition; Q9UIF8; AlphaScreen BAZ2B-H3K14Ac peptide displacement; Potency, µM (series often up to 114 µM), for inactives: at the top dose activity change, negative = inhibition, hits mostly inhibitors; 360,000 compounds, 4.4% hits; AID 504333; further: on the % scale 0 is the no-effect control and ±100 the full control effect; nearly all actives have a fitted effect of over 60% in size
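Multi-concentration screen (max 110 uM) measuring displacement of acetylated histone H3 peptide from BAZ2B by AlphaScreen, using 50 nM protein, 50 nM peptide and 10 ug/mL streptavidin donor plus Ni-chelate acceptor beads.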
Sfp PPTase inh – blocks B. subtilis Sfp PPTase activity; 310,000 compounds, 3.5% hits; Q9F4F7; AID 1490; Potency, µM, inactives show largest response in the series, negative = inhibition, most hits filed as inhibitors; Biochemical Sfp PPTase activity, qHTS;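 further: the enzyme is Sfp with the accession as filed and its product quenches rhodamine fluorescence; 0% = enzyme reaction without inhibitor and -100% = no enzyme wells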
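Compounds were incubated with enzyme (final 15 nM) for 15 min at room temperature before substrate addition started the reaction. Fluorescence at 525 nm excitation, 598 nm emission was recorded immediately and after 30 minutes.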
L3MBTL1 block – L3MBTL1 (human) inhibition. Q9Y468. AlphaScreen L3MBTL1–H3K9me1 peptide binding. Potency, µM (highest dose often 57.1 µM), for the others: at the highest dose activity, negative = inhibition, usual class: inhibitors. 230,000 compounds, 0.66% hits. AID 485360; further: on the % scale 0 is the no-effect control and ±100 the full control effect; nearly all actives have a fitted effect of over 60% in size
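L3MBTL1 50 nM + b-AHA-H3(1-15)K9me1 75 nM, 30 min RT; compound added, 30 min RT; streptavidin donor/Ni-chelate acceptor beads 10 ug/mL each final, 30 min RT dark; AlphaScreen read.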
* marks the source's active call; other numbers are inactive results; ? = inconclusive; nt = no result shown; ! = a repeat was not active; [ ] = remark or other dose. This is a sample that favours compounds with a hit; in the whole collection about 12% have one here. The call rests on the fitted dose curve; in most records, active means well fitted curve in the direction sought with a large enough effect; inconclusive means small, poorly fitted or top-dose-only effect, or another doubt; inactive means no such curve, though single readings can be large; an effect the other way counts as inactive or inconclusive. Potency means the concentration at half of the fitted maximal effect.

SMILES | G9a block | HP1b binding inh | JMJD2A Tudor inh | BAZ2B block | Sfp PPTase inh | L3MBTL1 block
COc1ccc(OC)c(NC(=O)c2cc3sccc3n2C)c1 | 50µM* | -11% | ? | ? | -25% | -11%
O=S(=O)(Nc1cccc(-c2ccc(N3CCOCC3)nn2)c1)c1ccccc1C(F)(F)F | -6%[59 µM] | 21%[57 µM] | -25% | -3% | nt | nt
O=C(NC(=S)Nc1ccc(N2CCOCC2)c(Cl)c1)c1sc2ccccc2c1Cl | 1.3µM* | 5% | -11% | -35% | ? | 3%
CCOc1cccc(CNc2ccc(O)cc2)c1OCc1ccc(Cl)cc1 | 14µM* | -7% | 79µM* | -35%[57.1 µM] | 45µM* | ?
COC(=O)c1ccc(NC(=O)c2cc3sccc3n2C)cc1 | 71µM* | 4% | -33% | ? | 45µM* | -17%
Cn1c(=O)c2c(nc(CN3CCN(Cc4ccccc4)CC3)n2Cc2cccc(Cl)c2)n(C)c1=O | 40µM* | 22% | -29% | -39% | -1% | -10%
CCN(CC)CCOC(=O)C1(c2ccc(OC)c(OC)c2)CCCC1 | ? | 30% | -19% | -10% | 79µM* | nt
Oc1ccc(/C=N/Nc2ccc(Cl)nn2)cc1O | -14% | 24% | -18% | -23% | 79µM* | nt
COc1ccc(CN2CCN(Cc3ccc(C)cc3)C(CCO)C2)cc1OC (stereo not given) | nt | 17% | -16% | -3% | 7% | 38%
CCN1CCN(CCOc2ccccc2OCc2ccccc2)CC1 | 20µM* | ? | 13µM* | 22µM* | -11% | -6%
CC(=O)Nc1ccc(NS(=O)(=O)c2c(C)nc3sccn3c2=O)cc1 | -4%[59 µM] | 55% | 7% | -3% | nt | nt
CC1=C(c2ccccc2)[N+](=O)C2(CCCCC2)N1[O-] | 50µM* | 3% | -14% | -13% | 8% | -14%
CC(=O)N(C)c1ccc(C=C2C=Cc3ccccc32)cc1 | nt | ? | 79µM* | nt | nt | nt
Cc1ccc(NC(=O)c2ccc3c(=O)n4nc(Nc5ccccc5C)sc4nc3c2)cc1C | ? | 36% | -4% | -29% | nt | nt
CN1CCC(Oc2ccccc2Sc2ccc(C(F)(F)F)cc2)CC1 | ? | 11% | ? | 79µM* | -25% | -1%
COc1ccc(C2CC(c3ccccc3)=NN2c2ccc(S(N)(=O)=O)cc2)cc1OC (stereo not given) | nt | 63% | 17% | 15% | 89µM* | 54%
CCC(CO)Oc1cc(NCc2cccc(Cl)c2)c2ncn(C(C)C)c2c1 (stereo not given) | nt | ? | 25µM* | nt | nt | ?
Cc1ccc(/C=c2/sc3n(c2=O)CCCN=3)o1 | 8.9µM* | 26% | -13% | -7% | 20µM* | -6%
Cc1ccc(C)c(NC(=S)/C(=C(\[O-])c2ccc(OC(F)F)cc2)[n+]2ccccc2)c1 | 40µM* | 15% | -8% | ? | ? | -15%
C=CCOc1cccc(C2/C(=C(/O)c3ccc(Cl)cc3)C(=O)C(=O)N2CCN2CCOCC2)c1 (stereo not given) | 18µM* | ? | -24%[57.1 µM] | -7% | 18% | -6%
O=S(=O)(c1ccc(F)cc1)N1CCN(c2nc(-c3ccccc3)nc3cc(Cl)ccc23)CC1 | nt | 15% | -12% | nt | nt | nt
COc1cc(SSc2cc(OC)cc([N+](=O)[O-])c2N)c(N)c([N+](=O)[O-])c1 | 0.45µM* | ? | 1.4µM* | 8.9µM* | 2.5µM* | nt
CCCCC/C=C\C/C=C\C/C=C\C/C=C\CCCCCC(=O)NCC(=O)O | nt | nt | nt | nt | -1% | nt
Oc1ccc(CN2CCN(Cc3ccccc3)CC2)c2cccnc12 | 3%[59 µM] | ? | 40µM* | -1% | 19% | -2%
CCc1ccc(C(C)NC(=O)c2cccs2)cc1 (stereo not given) | nt | -3% | -7% | nt | nt | nt
SMILES | G9a block | HP1b binding inh | JMJD2A Tudor inh | BAZ2B block | Sfp PPTase inh | L3MBTL1 block
CC(N)(C(=O)O)c1ccc(C(=O)O)cc1 (stereo not given) | 17%[12.7 µM] | nt | nt | nt | 56µM* | nt
COc1ccc(NC(=O)Cn2ccn(Cc3ccccc3)c(=O)c2=O)cc1Cl | -3%[59 µM] | 15% | -34% | ? | nt | nt
COc1ccc(NC(=O)O/N=C/c2ccccc2)cc1 | 0% | -7% | -23% | -13% | 0% | -4%
Cc1nccn1CCCNC(=O)CC1C(=O)NCCN1Cc1ccccc1C(F)(F)F (stereo not given) | ? | 47% | -20% | -8% | 22% | -6%
COc1ccccc1-n1c(=O)n(C)c2c(C(N)=O)nc(-c3cc(OC)c(OC)c(OC)c3)nc21 | 25%[59 µM] | 17%[57 µM] | -20% | 9% | nt | nt
O=C(Nc1ccc(Br)cn1)c1coc(=O)c(Br)c1 | 50µM* | 13% | -7% | ? | 3% | nt
COC(=O)c1oc2ccc(Br)cc2c1-n1cccc1 | 16%[59 µM] | 21% | -29% | -1% | -26% | -3%
Cc1ccc(/C=C/C(=O)OCC(=O)c2ccc3c(c2)NC(=O)CO3)o1 | nt | -6% | -23% | nt | nt | 0%
Cc1nn(-c2ccccc2)c(Cl)c1/C=N/Nc1ccc(Cl)c(C(=O)O)c1 | 3.5µM* | ? | ? | ? | 2% | -5%
C#CCOCCOCCOCCNc1nc(N2CCN(C(=O)[C@H](CCCCN)n3cc([C@@H](N)CC(C)C)nn3)CC2)nc(N2CCN(C(=O)[C@H](CCCCN)n3cc([C@@H](N)CC(C)C)nn3)CC2)n1 | ? | 26% | -35% | ? | 6% | -6%
C(=NN1CCCCCC1)c1ccc2c(c1)OCO2 | nt | ? | 50µM* | nt | nt | nt
CCCCn1c(=O)[nH]c(=O)c2c1nc(-c1ccc3ccccc3c1)n2CC | 6% | 18% | -10% | -13% | 9% | -5%
NC(=S)NNC(=O)c1cccc(Cl)c1 | 71µM* | 31% | 6% | 29% | ? | nt
Cc1ccc2onc(CC(=O)N3CCN(c4cc(Cl)ccc4C)CC3)c2c1 | ? | 37% | -12% | ? | nt | nt
CN(C)c1ncc2nc(-c3ccc(Cl)cc3)c(=O)n(CCC#N)c2n1 | 9%[0.501 µM] | nt | nt | nt | 9% | nt
Cc1nc(-c2ccccn2)nc(SCC(=O)N2CCOCC2)c1Cl | 20µM* | 2% | -15% | 5% | 16µM* | nt
CCc1cccc(-n2c(=O)c3cccnc3n2CC(=O)NCc2ccc(C)cc2)c1 | -1%[59 µM] | 21% | -7% | -5% | nt | nt
Oc1ccc(C2CNCCc3c2cc(O)c(O)c3Cl)cc1 (stereo not given) | 5.3µM*! | 16% | 35µM*! | 10% | 40µM* | -5%
CN(C)c1ccc(C2/C(=C(/O)c3ccccc3)C(=O)C(=O)N2CCCC(=O)O)cc1 (stereo not given) | ? | 27% | ? | -26% | 14% | nt
COc1ccc(-n2c(-c3ccccc3F)nc3c(cnn3-c3ccc(C)cc3)c2=O)cc1 | -12%[59 µM] | 0% | -26% | nt | nt | nt
CCOC(=O)c1c(/N=C/C2=C(O)CC(C)(C)CC2=O)sc(C)c1C | 28% | 75% | -3% | 13% | -2% | 4%
